Screens from PubChem BioAssay.
TRPML1 inh: human mucolipin-1 channel inhibition. Q9GZU1. TRPML1-inducible cells, Ca2+ dye fluorescence, FDSS; stronger effect = lower value; inhibition of EC80 agonist-evoked calcium signal. activity change, negative = inhibition, % (concentration not given with the values). hit rate 0.02% among 390,000; in the data active = activity change below about -50%; inconclusive = between about -30% and that limit;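 note: stimulus is agonist 54-4 at its EC80 concentration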
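Tet-induced TRPML1-DL cells loaded with Ca8 no-wash calcium dye were read kinetically on FDSS. Compound addition was followed by EC80 agonist 54-4 (4 uM final); inhibition was read over 110 s.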
D3 ag: activates the human D3 dopamine receptor; AID 652048; D3R DiscoveRx beta-arrestin cells, luminescence, 90 min; max activation, %; hit rate 0.58% among 410,000; P35462; in the data active = max activation above about 30%
Target sequence (P35462 whole entry, looked up): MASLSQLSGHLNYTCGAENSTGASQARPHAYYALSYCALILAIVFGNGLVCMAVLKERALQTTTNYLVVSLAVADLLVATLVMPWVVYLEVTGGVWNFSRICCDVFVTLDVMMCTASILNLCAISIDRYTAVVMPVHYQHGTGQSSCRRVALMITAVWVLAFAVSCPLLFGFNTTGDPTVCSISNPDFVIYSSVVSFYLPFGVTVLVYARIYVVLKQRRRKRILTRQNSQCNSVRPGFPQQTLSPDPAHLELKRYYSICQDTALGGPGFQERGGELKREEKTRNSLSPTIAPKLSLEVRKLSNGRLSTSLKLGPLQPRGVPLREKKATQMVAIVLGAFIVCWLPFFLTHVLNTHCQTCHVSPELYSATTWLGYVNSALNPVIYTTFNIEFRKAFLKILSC
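Cells at 1500/well, incubated overnight, then treated with pinned compounds (dopamine as control) for 90 min at 37 degrees C. DiscoveRx reagent added for 30 - 60 minutes at room temperature; luminescence read.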
TRPML1 agonist: activates the human TRPML1 channel; Q9GZU1; TRPML1-expressing cells, Ca2+ dye fluorescence, FDSS; activation, % (concentration not given with the values); hit rate 0.12% among 410,000; AID 624414; in the data active = activation above about 50%; inconclusive = mostly about 30% to 49%
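Agonist activity was taken from a 110 s kinetic Ca2+ dye read on the FDSS after pinning compounds onto TRPML1-DL cells. The cells were seeded at 1,500/well with Tet inducer, incubated about 16 h, then dye-loaded at room temperature.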
D3 antag: antagonists of human D3 dopamine receptor | P35462 | D3R cells, DiscoveRx beta-arrestin luminescence, antagonist mode; stronger effect = lower value | max response, negative = inhibition, % | hit rate 2.5% among 360,000; in the data active = max response below about -50%; inconclusive = no clear call, values can overlap the other calls
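Cells plated overnight at 1500 cells/well, then exposed to library compounds with dopamine controls for 90 minutes at 37 degrees C. DiscoveRx reagent added for 30–60 minutes at room temperature; luminescence read, quantitative HTS format.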
Hits are given with their value; i = inactive; ? = inconclusive; nt = no result shown. Sampled rows, rich in hits. Any-hit rate of the full collection: about 2.9%.

SMILES	TRPML1 inh	D3 ag	TRPML1 agonist	D3 antag
COc1ccc(C(C#N)=C2C=CC(=NO)C=C2)cc1	i	i	i	i
Cc1cc(C)c2c(-n3cccc3)c(C(=O)NNS(=O)(=O)c3ccccc3)sc2n1	i	i	i	-55
CCCCN(C)C(=O)c1ccc2c(c1)N(Cc1cccc(F)c1)C(=O)c1ccccc1S2	i	i	i	nt
O=C(NCC(c1ccco1)N1CCN(c2ccccc2F)CC1)C(=O)NC1CCCCC1 (stereo not given)	i	54	i	i
Cc1ccc(Cl)cc1NC(=O)c1cc2ccccc2cc1O	i	36	i	i
CCOC(=O)N=Nc1c2ccccc2c2nc3no[nH]c3nc12	i	i	i	-65
COc1ccccc1NC(=O)c1cccc(S(=O)(=O)N2CCOCC2)c1	i	i	i	-51.6
OC(CNCc1ccccc1)COc1ccccc1 (stereo not given)	i	i	i	i
O=C(CN1CCCCC1)Nc1cccc([N+](=O)[O-])c1	i	i	i	-62.1
O=C(NCC(c1ccco1)N1CCN(c2ccccc2F)CC1)C(=O)NC1CC1 (stereo not given)	i	i	i	i
COc1ccccc1-c1nnc(NC(=O)C(C)C)s1	i	i	i	-75
COc1ccc(NC(=O)CSc2nnnn2C2CCCCC2)c(OC)c1	i	i	i	i
COC(=O)NNC(=S)Nc1cc(OC)ccc1OC	i	i	i	-141
CCCCC(=O)NC(c1ccc(N(C)C)cc1)c1ccc2cccnc2c1O (stereo not given)	i	i	i	i
COc1cccc(CNC(=O)CN2C(=O)N(c3c(C)cccc3C)S(=O)(=O)c3ccccc32)c1OC	i	i	i	nt
CCCOc1ccc(C2C3=C(Nc4nc(N)[nH]c(=O)c42)c2ccccc2C3=O)cc1 (stereo not given)	i	i	i	-55
COc1ccccc1-c1noc(CCC(=O)Nc2cc(C(F)(F)F)ccc2Cl)n1	i	30	i	i
Cc1ccc(NC(=O)COC(=O)c2ccccc2OCC(=O)N(C)C)cc1	nt	nt	i	nt
O=C(NCCOCCn1c(=O)oc2ccccc21)Nc1ccc(Cl)cc1	i	i	i	nt
CCCCOC(=O)c1ccc(NC(=O)Cn2nnc3sc4c(c3c2=O)CCCC4)cc1	i	i	i	nt
CCCC(=O)Nc1cc(-c2nc3cccnc3s2)ccc1C	i	i	i	nt
Cc1cccc(NC(=S)NC2CC3CCCC(C2)N3Cc2cccs2)c1 (stereo not given)	i	i	i	-87
O=S(=O)(c1ccc(F)cc1)N1CCN(c2nc(-c3cccc(Br)c3)nc3ccccc23)CC1	i	nt	i	nt
O=c1[nH]c2ccc(Cl)cc2c(-c2ccccc2)c1CN1CCOCC1	i	i	i	-58
NC(=O)c1ccccc1OCC(=O)O	i	i	i	i
SMILES	TRPML1 inh	D3 ag	TRPML1 agonist	D3 antag
O=c1[nH]cnc2ccc([N+](=O)[O-])cc12	nt	i	nt	i
CS(=O)(=O)c1ncc(Cl)c(C(=O)Nc2ccc(OC(F)F)cc2)n1	i	i	i	-152
COc1ccc(Cl)cc1C(=O)NCC(c1ccco1)N(C)C (stereo not given)	i	i	i	-79
CC1(C)CC(=O)c2cc(C(=O)Nc3cccc4ccccc34)c(=O)[nH]c2C1	nt	nt	i	nt
C[C@@H]1[C@H](c2ccccc2)OCCS(=O)(=O)N1Cc1cccc(Cl)c1	nt	nt	i	nt
Cc1cccc(CN2CCN(C(=O)c3ccccc3F)CC2)c1	i	i	i	-78
O=c1c2c(-c3ccccc3)csc2ncn1/N=C/c1cccc([N+](=O)[O-])c1O	i	i	i	-51.8
CCC1CC=CC2C1C(=O)N(Cc1ccccc1)C2c1cccc([N+](=O)[O-])c1 (stereo not given)	i	nt	i	nt
COc1ccc(Cl)cc1N1C(=O)C2CCCN2C1c1sccc1C (stereo not given)	i	i	i	-63
CCN(CC)c1ccc2c(c1)OC(N)=C(C#N)C2c1cccnc1 (stereo not given)	i	i	70	i
COc1cccc(NS(=O)(=O)c2ccc(S(=O)(=O)N3CCOCC3)cc2)c1	i	39.9	i	i
Cc1cc(C)c2c(-n3cccc3)c(C(=O)NNS(=O)(=O)c3ccc(Cl)cc3)sc2n1	i	i	i	-56
Cc1cc(N2CCCC2)ccc1/C=C1\NC(=S)N(C)C1=O	i	i	i	i
COc1ccccc1-c1nnc(C2CCN(S(=O)(=O)c3ccccc3)CC2)o1	i	i	i	nt
OCC1(CCc2ccccc2)CCN(C/C=C/c2ccccc2)CC1	i	i	i	-53.7
CCCS(=O)(=O)c1ncc(Cl)c(C(=O)N2CCN(c3ccc(OC)cc3)CC2)n1	i	i	i	nt
COc1ccc(-c2[nH]ncc2CN2CCC(O)(c3ccc(Cl)cc3)CC2)cc1	i	i	i	?
COc1ccccc1N1CCN(CC(O)c2c(C)[nH]c3ccccc23)CC1 (stereo not given)	i	i	i	-79.3
CCN(Cc1ccccc1)Cc1cc(OC)cc(OC)c1	i	i	i	-55.8
CC(=O)N(c1ccc(Cl)cc1)C1SC(=O)N(c2ccccc2)C1=O (stereo not given)	nt	nt	i	nt
COc1cc(C(=O)OCCCN2CCCN(CCCOC(=O)c3cc(OC)c(OC)c(OC)c3)CC2)cc(OC)c1OC	i	i	i	-92.3
C[C@@H]1CC(=O)NN=C1c1ccc(NN=C(C#N)C#N)cc1	nt	i	nt	nt
CCCCN(C)c1c(C)nc2ccc(C(=O)N(C)CCN(C)C)cn12	nt	i	i	-71.4
CN1CCN(C(=O)c2ccc(C3SCC(=O)N3Cc3ccco3)cc2)CC1 (stereo not given)	i	i	i	-59.0
COc1ccc(NC(=O)N(Cc2ccco2)C2CCN(C(C)=O)CC2)c(OC)c1	i	i	i	nt
CC(O)(c1ccccc1)c1nc(-c2ccc(Cl)cc2)cs1 (stereo not given)	i	i	i	i
COc1cc(C#CC#CCN2CCCCC2)ccc1O	i	i	i	-116.3
Cc1ccc2c(C(=O)CNC3=NCCS3)c(C)[nH]c2c1	nt	nt	i	nt
COc1ccc(OC2(C)CCN(Cc3ccc(-c4ccccc4)o3)C2)cc1 (stereo not given)	nt	i	i	-128
COc1ccc(OC)c(NC(=O)CSc2nnnn2C2CCCC2)c1	i	35.9	i	i
